Results as given in PubChem BioAssay (NCATS).
Values joined by “and” are separate entries in the source; they are usually repeats but may differ in a detail not shown here. Identical values can stand only once. Results filed as inconclusive are left out. Entries that show only a call come without a potency. Some structures have more than one record in an assay (separate samples or runs), and their calls can disagree. Active and inactive are the calls of the source. Calls come from the whole dose curve; as a rule, active = well fitted curve in the direction sought with a large enough effect; inconclusive = small, poorly fitted or top-dose-only effect, or another doubt; inactive = no such curve, though single readings can be large; an effect the other way counts as inactive or inconclusive.

Tests used:
[1] = qHTS assay for measurement of the activity of small molecule inhibitors on Zika virus induced Caspase-3 activity in human astrocytoma cells (AID 1224859); note: potency is the fitted concentration of half-maximal effect
In short: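 Compound added 1 h pre-infection; ZIKV 2 FFU/cell on SNB-19 cells, 6 h, 37 C/5% CO2. Caspase-Glo 3/7 luminescence; values as % inhibition of ZIKV-induced caspase activity.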

[2] = qHTS Screen of the MIPE 4.0 Collection Against Ewings Sarcoma (EW8) (AID 1259255); note: nearly all actives have a fitted effect of over 35% in size; note: potency is the fitted concentration of half-maximal effect
In short: (§1)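 Log-phase cells in RPMI with 5% FBS attached for 4 h, then received compounds as a titration for 48 h at 37C, 5% CO2. Viability was read by CellTiter-Glo luminescence and normalized to DMSO and no-cell wells.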

[3] = P-glycoprotein substrates identified in KB-8-5-11 adenocarcinoma cell line, qHTS therapeutic library screen (AID 1346987); note: nearly all actives have a fitted effect of over 65% in size; note: potency is the fitted concentration of half-maximal effect
In short: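 KB-8-5-11, a colchicine-selected P-gp-overexpressing KB-3-1 subline, was grown without colchicine for the assay. Cells were seeded at 500 cells/well, dosed in concentration-response and incubated 72 h at 37 degree C, 5% CO2. Viability was read by CellTiter-Glo luminescence.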

[4] = NS1 protein of Zika virus - qHTS assay to identify small molecule inhibitors in human HEK 293 cells (AID 1347053); note: series mostly up to about 46 µM; nearly all actives have a fitted effect of over 55% in size
In short: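 Following 20 h seeding, HEK 293 cells took compound, then 1 h later ZIKV MR766 (MOI = 0.5). Incubation ran 24 h at 37 C before TR-FRET detection of NS1; a drop in signal indicates inhibition.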

[5] = qHTS of pediatric cancer cell lines to identify multiple opportunities for drug repurposing: Primary screen for TC32 cells (AID 1347089); note: nearly all actives have a fitted effect of over 60% in size
In short: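 Measured quantity: luminescence from CellTiter-Glo, reflecting metabolically active TC32 cells following 48 h of compound. Curves came straight from multi-point titrations, with 8 or 11 points in primary and 11 in confirmatory screening.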

[6] = qHTS of pediatric cancer cell lines to identify multiple opportunities for drug repurposing: Primary screen for SJ-GBM2 cells (AID 1347091); note: potency is the fitted concentration of half-maximal effect
In short: (§2)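 Viability measured as metabolically active cells via CellTiter-Glo luminescence following 48 hours of compound exposure, 11-point dilutions in confirmatory testing. 500-1,000 cells/well plated 5 hours before dosing; controls were DMSO and 2.3 µM bortezomib.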

[7] = qHTS Screen of the MIPE 4.0 Collection Against Ewings Sarcoma (TC32) (AID 1259256); note: nearly all actives have a fitted effect of over 45% in size; note: potency is the fitted concentration of half-maximal effect
In short: as §1

[8] = qHTS of pediatric cancer cell lines to identify multiple opportunities for drug repurposing: Primary screen for DAOY cells (AID 1347090); note: nearly all actives have a fitted effect of over 55% in size; note: potency is the fitted concentration of half-maximal effect
In short: as §2

[9] = P-glycoprotein substrates identified in KB-3-1 adenocarcinoma cell line, qHTS therapeutic library screen (AID 1346986); note: nearly all actives have a fitted effect of over 60% in size;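 note: potency is the fitted concentration of half-maximal effect; potency is for cytotoxicity meaning loss of cell viability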
In short: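 KB-3-1 parental and colchicine-selected P-gp-overexpressing KB-8-5-11 cells (colchicine omitted during assay), 500 cells/well, dosed in dose-response for 72 h at 37 °C; CellTiter-Glo luminescence. Cytotoxic: curve class -1.1 to -2.4, max response >50%, AC50 < 10 uM.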

[10] = qHTS assay to identify small molecule inhibitors of chordoma cells - UCH-2 (AID 1259356); note: series mostly up to about 46 µM
[11] = Identifying Small Molecule Inhibitors of Pancreatic Cancer Stem Cells (Panc1, Spheroid) (AID 1259359); conditions: Panc1 spheroid cancer stem cell viability;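 note: potency is the fitted concentration of half-maximal effect; compound exposure lasted 48 h before reading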
In short: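 Spheroids grown 14 days in stem cell media on nonadherent hydrogel before screening; cells attached 4 h, then compound exposure 48 h at 37C, 5% CO2. CellTiter-Glo luminescence normalized to DMSO (no inhibition) and no-cell wells (full inhibition).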

SMILES: CN(C[C@@H]1COCCO1)S(=O)(=O)Nc1ccc2ccc3ncc(-c4cnn(C)c4)cc3c(=O)c2c1
- Potency [1]: inactive
- Potency [2]: 18.7 µM (active)
- Potency [3]: 18.7 µM (active) and 18.4 µM (active)
- Potency [4]: inactive
- Potency [5]: inactive
- Potency [6]: 372 nM (active)

SMILES: CCC(=O)O[C@]1(C(=O)CO)CC[C@H]2[C@@H]3CCC4=CC(=O)CC[C@]4(C)[C@@H]3CC[C@@]21C
- Potency [1]: inactive
- Potency [2]: inactive
- Potency [7]: inactive
- Potency [3]: inactive
- Potency [4]: inactive
- Potency [5]: inactive
- Potency [8]: inactive
- Potency [6]: inactive

SMILES: C[C@]12CC[C@@H]3c4ccc(O)cc4CC[C@H]3[C@H]1C[C@@H](O)[C@H]2O
- Potency [1]: inactive
- Potency [7]: 26.4 µM (active)
- Potency [3]: inactive
- Potency [4]: inactive
- Potency [5]: inactive
- Potency [8]: inactive
- Potency [6]: inactive

SMILES: Cc1c(NC(=O)c2ccc(C(C)(C)C)cc2)cccc1-c1cn(C)c(=O)c(Nc2ccc(C(=O)N3CCOCC3)cc2)n1
- Potency [1]: 11.8 µM (active)
- Potency [2]: 20.9 µM (active)
- Potency [7]: 20.9 µM (active)
- Potency [3]: inactive
- Potency [5]: inactive

SMILES: O=C(O)c1ccc(-c2c[nH]c3ncc(-c4ccccc4)cc23)cc1C1CCCC1
- Potency [1]: inactive
- Potency [7]: inactive
- Potency [9]: inactive
- Potency [3]: inactive and 3.66 µM (active)
- Potency [4]: inactive
- Potency [5]: inactive
- Potency [8]: inactive

SMILES: O=C(O)c1c(Cl)c(Cl)c(Cl)c(Cl)c1-c1c2cc(I)c(=O)c(I)c-2oc2c(I)c(O)c(I)cc12
- Potency [1]: inactive
- Potency [7]: 18.7 µM (active)
- Potency [3]: inactive
- Potency [4]: inactive

SMILES: CC[C@H]1OC(=O)[C@H](C)C(=O)[C@H](C)[C@@H](O[C@H]2O[C@H](C)C[C@H](N(C)C)[C@@H]2O)[C@](C)(OC)C[C@@H](C)C(=O)[C@H](C)[C@H]2N(CCCCn3cnc(-c4cccnc4)c3)C(=O)O[C@]12C
- Potency [1]: inactive
- Potency [2]: 20.9 µM (active)
- Potency [7]: 16.6 µM (active)
- Potency [5]: inactive
- Potency [8]: inactive
- Potency [6]: inactive

SMILES: CCCCCCCCCCCC1=C(O)C(=O)C=C(O)C1=O
- Potency [1]: inactive
- Potency [2]: inactive
- Potency [7]: 23.5 µM (active)
- Potency [9]: inactive
- Potency [3]: inactive
- Potency [4]: inactive
- Potency [5]: inactive
- Potency [8]: 0.935 µM (active)
- Potency [6]: 33.2 nM (active)

SMILES: O=C(NCc1ccccc1)c1csc(Nc2ccncn2)n1
- Potency [1]: inactive
- Potency [2]: 20.9 µM (active)
- Potency [7]: 18.7 µM (active)
- Potency [3]: inactive
- Potency [5]: inactive

SMILES: Cc1cnc(C(=O)O)c[n+]1[O-]
- Potency [1]: inactive
- Potency [2]: inactive
- outcome [10]: inactive
- Potency [9]: inactive
- Potency [3]: inactive
- Potency [4]: inactive
- Potency [5]: inactive
- Potency [8]: inactive
- Potency [6]: inactive

SMILES: CO[C@@H](C(=O)N1Cc2[nH]nc(NC(=O)c3ccc(N4CCN(C)CC4)cc3)c2C1)c1ccccc1
- Potency [1]: inactive
- Potency [2]: 0.0935 µM (active)
- Potency [7]: 0.0662 µM (active)
- Potency [9]: 1.3 µM (active)
- Potency [4]: inactive
- Potency [6]: 187 nM (active)

SMILES: COC(=O)C1=CO[C@@H](O)[C@@H]2C(CO)=CC[C@@H]12
- Potency [1]: inactive
- Potency [2]: inactive
- Potency [3]: inactive
- Potency [5]: inactive

SMILES: C=C1C(=O)OC2C=C(C)CCC=C(C)CCC12 (centres undefined)
- Potency [1]: inactive
- Potency [2]: 23.5 µM (active)
- Potency [7]: 20.9 µM (active)
- Potency [3]: inactive
- Potency [4]: inactive
- Potency [5]: inactive

SMILES: NC1=N[C@@]2(c3cc(NC(=O)c4ccc(F)cn4)ccc3F)COC[C@@H]2CS1
- Potency [1]: inactive
- Potency [2]: inactive
- Potency [7]: inactive
- Potency [3]: inactive
- Potency [4]: inactive
- Potency [5]: inactive
- Potency [8]: 4.69 µM (active)
- Potency [6]: 296 nM (active)

SMILES: O=C(NC1CCOCC1)c1ccc(-c2cc(-c3cn[nH]c3-c3ccccn3)ccn2)cc1
- Potency [1]: inactive
- Potency [2]: inactive
- Potency [7]: inactive
- Potency [3]: inactive
- Potency [4]: inactive
- Potency [5]: inactive
- Potency [8]: inactive
- Potency [6]: inactive

SMILES: O=C(O)[C@H]1O[C@H](Oc2cc3oc(-c4ccccc4)cc(=O)c3c(O)c2O)[C@H](O)[C@@H](O)[C@H]1O
- Potency [1]: inactive
- Potency [7]: 18.7 µM (active)
- Potency [3]: inactive
- Potency [4]: inactive
- Potency [5]: inactive
- Potency [8]: inactive
- Potency [6]: inactive

SMILES: CC1(C)S[C@H]2[C@H](NC(=O)[C@@H](N)c3ccc(O)cc3)C(=O)N2[C@@H]1C(=O)O
- Potency [1]: inactive
- Potency [2]: inactive
- Potency [9]: inactive
- Potency [3]: inactive
- Potency [4]: inactive
- Potency [8]: 9.35 µM (active)
- Potency [6]: 16600 nM (active)

SMILES: O=C(OCC#CCSc1nnc(-c2cccc3ccccc23)o1)c1cc2ccccc2s1
- Potency [1]: inactive
- Potency [2]: inactive
- Potency [3]: inactive
- Potency [4]: inactive
- Potency [5]: inactive
- Potency [8]: inactive
- Potency [6]: inactive

SMILES: COc1cc2c(cc1OC)CN(CCc1ccc(NC(=O)c3cc(OC)c(OC)cc3NC(=O)c3cnc4ccccc4c3)cc1)CC2
- Potency [1]: inactive
- Potency [7]: 5.9 µM (active)
- Potency [9]: inactive
- Potency [3]: inactive
- Potency [4]: inactive
- Potency [5]: inactive
- Potency [8]: inactive
- Potency [6]: inactive

SMILES: CN(C)CCC=C1c2ccccc2COc2ccc(CC(=O)O)cc21
- Potency [1]: inactive
- Potency [2]: inactive
- Potency [9]: inactive
- Potency [3]: inactive
- Potency [4]: inactive
- Potency [5]: inactive
- Potency [8]: inactive
- Potency [6]: inactive

SMILES: COC(=O)N[C@H](C(=O)N1CCC[C@@H]1c1ncc(-c2ccc(-c3ccc(-c4cnc([C@@H]5CCCN5C(=O)[C@@H](NC(=O)OC)C(C)C)[nH]4)cc3)cc2)[nH]1)C(C)C
- Potency [1]: inactive
- Potency [2]: 26.4 µM (active)
- Potency [7]: 26.4 µM (active)
- Potency [3]: inactive
- Potency [5]: inactive
- Potency [6]: 23500 nM (active)

SMILES: O=C(O)CCC1CCC(c2cc(F)ccc2F)(S(=O)(=O)c2ccc(Cl)cc2)CC1 (centres undefined)
- Potency [1]: inactive
- Potency [7]: 11.8 µM (active)
- Potency [11]: 3.32 µM (active)
- Potency [9]: inactive
- Potency [3]: inactive
- Potency [4]: inactive
- Potency [5]: inactive
- Potency [8]: 11.8 µM (active)

SMILES: CC(C)C(C)C=CC(C)C1CCC2C3=CC=C4CC(O)CCC4(C)C3CCC21C (centres undefined)
- Potency [1]: inactive
- Potency [2]: inactive
- Potency [7]: inactive
- Potency [3]: inactive
- Potency [4]: inactive
- Potency [5]: inactive
- Potency [8]: inactive
- Potency [6]: inactive

SMILES: COc1cc(N2CCC(N3CCN(C)CC3)CC2)ccc1Nc1ncnc(Nc2ccccc2S(=O)(=O)C(C)C)n1
- Potency [1]: inactive
- Potency [2]: 20.9 µM (active)
- Potency [9]: 10.3 µM (active)
- Potency [3]: 5.9 µM (active) and 9.2 µM (active)
- Potency [8]: inactive

SMILES: O=C(O)C(O)Cc1ccc(O)c(O)c1 (centres undefined)
- Potency [1]: inactive
- Potency [7]: inactive
- Potency [3]: inactive
- Potency [4]: inactive
- Potency [5]: inactive
- Potency [8]: inactive
- Potency [6]: inactive
